Outcome and AC50 data for nine compounds are collected here from PubChem BioAssay (EPA / NIEHS).

Read-out in assay [1]: X-box binding protein 1 (XBP1), XBP1 (gene 7494)
Nature of the assay: LTEA_HepaRG_XBP1: Life Technologies and Expression Analysis (LTEA) Assay for X-box binding protein 1 (XBP1) using HepaRG (AID 2283540; active = hit-call score of the fitted dose curve at least 0.9, where 1 is the maximum; inactive = score below 0.9). As to conditions: mRNA level, 48 h; actives raise or lower the signal. Summed up: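 HepaRG, 48 h exposure, 8-pt half-log CRC top 100 uM, 0.5% DMSO vehicle, duplicates. Readout: TaqMan qRT-PCR of XBP1 mRNA, housekeeping-normalised (ACTB/GAPDH/POLR2A); bidirectional fit vs DMSO baseline.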

A short description of assay [2]: LTEA_HepaRG_LDH_cytotoxicity: Cytotoxicity Assessment in the Life Technologies and Expression Analysis (LTEA) Assay (AID 2283563). An outline of the steps: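 HepaRG (human liver line), 48 h exposure, 8-pt half-log series from 100 uM, 0.5% DMSO vehicle, duplicates. Read-out: LDH in spent medium. Positive-direction fit vs DMSO baseline.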
For assay [3], the target named is Cellular tumor antigen p53 (Homo sapiens) (UniProt P04637). In words: TOX21_p53_BLA_p2_ratio: Tox21 HCT-116 p53 Agonism Beta-lactamase Assay, Ratio, Phase 2 (AID 2283592). Summed up:
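Readout: blue/green (460/530 nm) FRET emission ratio after 2 h CCF4-AM loading at room temperature, excitation 405 nm. HCT116 p53 bla cells, 16 h compound exposure at 37C, 5% CO2; agonist direction fitted against DMSO baseline.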

Assay [4] has the same target. In words: TOX21_p53_BLA_p3_ratio: Tox21 HCT-116 p53 Agonism Beta-lactamase Assay, Ratio, Phase 3 (AID 2283596). An outline of the steps: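 Cells were seeded at 4000/well, rested 5 h at 37C, then dosed with DMSO compound solutions (217-fold dilution) for 16 h. CCF4-AM substrate was loaded for 2 h at room temperature, and the 460/530 nm emission ratio was fitted for gain of signal versus DMSO.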

The nature of assay [5]: TOX21_p53_BLA_p4_viability: Viability Assessment in the Tox21 HCT-116 p53 Agonism Beta-lactamase Assay, Phase 4 (AID 2283597).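 Also: hits lower the luminescence signal meaning cytotoxicity.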 Summed up: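 ATP content by CellTiter-Glo luminescence, 30 min RT, read after the beta-lactamase ratio step. Cells: HCT116, 4000/well, compound added after 5 h, exposure 16 h at 37C. Signal loss = reduced viability.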
Assay [6] in a line: Tanguay_ZF_120hpf_MORT_legacy: (Legacy) Oregon State University Tanguay Lab 120 Hour Post-fertilization zebrafish Assay for Mortality (AID 2283633). Summed up: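 Brightfield scoring of embryo death (binary) at 24 and 120 hpf; static exposure 6–120 hpf, 28C, sealed and foil-covered. Pronase-dechorionated 5D wild-type larvae, single embryo per well. DMSO 0.64% v/v; trimethyltin chloride 5uM positive control.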

Assay [7] in a line: Tanguay_ZF_120hpf_YSE_legacy: (Legacy) Oregon State University Tanguay Lab 120 Hour Post-fertilization zebrafish Assay for Yolk Sac Edema (AID 2283634). An outline of the steps:
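Binary brightfield scoring of yolk sac edema at 120 hpf; DMSO baseline, gain-of-signal fitting. Dechorionated 5D larvae, one per well, static exposure 6–120 hpf, 28C, 0.64% DMSO. Dead embryos not scored.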

Assay [8] can be described thus: Tanguay_ZF_120hpf_AXIS_legacy: (Legacy) Oregon State University Tanguay Lab 120 Hour Post-fertilization zebrafish Assay for Body Axis Malformation (AID 2283635). An outline of the steps:
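Embryos: 5D wild-type, pronase-dechorionated 4 hpf; static exposure 6–120 hpf, 28C, sealed, dark, 1 embryo/well, 0.64% DMSO. 120 hpf axis malformation scored present/absent; dead embryos excluded. Analysed as gain of signal vs DMSO.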

The nature of assay [9]: Tanguay_ZF_120hpf_EYE_legacy: (Legacy) Oregon State University Tanguay Lab 120 Hour Post-fertilization zebrafish Assay for Eye Malformation (AID 2283636).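 Also: binary presence or absence of eye malformation scored by brightfield in 120 hpf larvae.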 Summed up:
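5D wild-type embryos, pronase-dechorionated at 4 hpf; static exposure 6–120 hpf, 28C, dark; DMSO 0.64% final; 5uM trimethyltin chloride positive control. Binary eye-defect scoring at 120 hpf; dead embryos not scored.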

The nature of assay [10]: Tanguay_ZF_120hpf_SNOU_legacy: (Legacy) Oregon State University Tanguay Lab 120 Hour Post-fertilization zebrafish Assay for Snout Malformation (AID 2283637). Summed up: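 Binary brightfield scoring of snout malformation at 120 hpf. Dechorionated 5D wild-type embryos, one per well, static exposure from 6 hpf at 28C, sealed and dark; final DMSO 0.64% (vol/vol), DMSO as baseline; 5uM trimethyltin chloride positive control.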

Assay [11] in a line: Tanguay_ZF_120hpf_JAW_legacy: (Legacy) Oregon State University Tanguay Lab 120 Hour Post-fertilization zebrafish Assay for Jaw Malformation (AID 2283638). An outline of the steps: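 Binary jaw-malformation calls at 120 hpf by brightfield imaging; DMSO (0.64% v/v) = baseline. Embryos: 5D wild-type, pronase-dechorionated, one per well from 6 hpf, static exposure, 28C, sealed, dark.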

Assay [12] is described as follows: Tanguay_ZF_120hpf_OTIC_legacy: (Legacy) Oregon State University Tanguay Lab 120 Hour Post-fertilization zebrafish Assay for Otic Vesicle Malformation (AID 2283639). An outline of the steps:
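Wild-type zebrafish larvae, whole-embryo exposure from early stage to 120 hpf at 28C. Binary brightfield scoring of otic vesicle morphology, fitted in the positive direction against the DMSO baseline.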

Assay [13] can be described thus: Tanguay_ZF_120hpf_PE_legacy: (Legacy) Oregon State University Tanguay Lab 120 Hour Post-fertilization zebrafish Assay for Pericardial Edema (AID 2283640). An outline of the steps:
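Static waterborne exposure, 5D wild-type embryos, 28C, to 120 hpf; final DMSO 0.64% (vol/vol). Binary PE call at 120 hpf by brightfield; fitted upward vs DMSO baseline. 5uM trimethyltin chloride as positive control.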

Assay [14] in a line: Tanguay_ZF_120hpf_BRAI_legacy: (Legacy) Oregon State University Tanguay Lab 120 Hour Post-fertilization zebrafish Assay for Brain Malformation (AID 2283641). An outline of the steps:
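Read-out: binary brain morphology call at 120 hpf (brightfield), fitted in gain-of-signal direction vs DMSO. Wild-type Tropical 5D embryos, static exposure, 28C, 0.64% DMSO final; 5uM trimethyltin chloride as positive control.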

The nature of assay [15]: TOX21_p53_BLA_p2_viability: Viability Assessment in the Tox21 HCT-116 p53 Agonism Beta-lactamase Assay, Phase 2 (AID 2283591).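 Also: actives lower the ATP signal meaning cytotoxicity.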 An outline of the steps:
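HCT116 p53-bla cells, 4000/well, dosed after 5 h plating (217-fold dilution of DMSO stocks) and incubated 16 h at 37C. Viability taken as cellular ATP by CellTiter-Glo luminescence after 30 min RT; signal loss marks cytotoxicity.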

Assay [16] concerns the target Cellular tumor antigen p53 (Homo sapiens) (UniProt P04637). Nature of the assay: TOX21_p53_BLA_p5_ratio: Tox21 HCT-116 p53 Agonism Beta-lactamase Assay, Ratio, Phase 5 (AID 2283599). An outline of the steps: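 HCT-116 p53-bla cells (4000/well) plated 5 h, dosed with compound (217-fold DMSO dilution) for 16 h at 37 C; CCF4-AM substrate 2 h at room temperature. Activity is the 460/530 nm emission ratio (405 nm excitation), fitted in gain-of-signal direction versus DMSO.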

For assay [17] the target is unchanged. Nature of the assay: TOX21_p53_BLA_p4_ratio: Tox21 HCT-116 p53 Agonism Beta-lactamase Assay, Ratio, Phase 4 (AID 2283601). Summed up: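 HCT-116 p53 beta-lactamase reporter cells (4000/well) preincubated 5 h, then compound (217-fold dilution of DMSO stock) for 16 h at 37C. CCF4-AM substrate added 2 h at room temperature; 460/530 nm emission ratio fitted upward versus DMSO.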

Assay [18] is described as follows: TOX21_p53_BLA_p3_viability: Viability Assessment in the Tox21 HCT-116 p53 Agonism Beta-lactamase Assay, Phase 3 (AID 2283593).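 Also: cells exposed to compound for 16 h before reading.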 Summed up: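 HCT116 cells, 4000/well, dosed 5 h after plating by pin transfer (217-fold dilution from DMSO stock) and incubated 16 h at 37C, 5% CO2. Viability read as ATP luminescence with CellTiter-Glo after 30 min at room temperature.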

A short description of assay [19]: TOX21_p53_BLA_p5_viability: Viability Assessment in the Tox21 HCT-116 p53 Agonism Beta-lactamase Assay, Phase 5 (AID 2283600). An outline of the steps: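 ATP luminescence (CellTiter-Glo, 30 min, RT) served as the viability read-out, with loss of signal indicating cytotoxicity. Compounds in DMSO were pinned at a 217-fold dilution onto 4000 cells/well and incubated 16 h, 37C.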

Each structure is given as a SMILES string. Records with an inconclusive call do not appear. Activity calls are given as the source filed them. The calls were made as follows, unless noted: active = hit-call score of the fitted dose curve at least 0.9, where 1 is the maximum; inconclusive = response in the unintended direction; inactive = score below 0.9.

Sequence of Cellular tumor antigen p53 (Homo sapiens) (P04637 whole entry, looked up): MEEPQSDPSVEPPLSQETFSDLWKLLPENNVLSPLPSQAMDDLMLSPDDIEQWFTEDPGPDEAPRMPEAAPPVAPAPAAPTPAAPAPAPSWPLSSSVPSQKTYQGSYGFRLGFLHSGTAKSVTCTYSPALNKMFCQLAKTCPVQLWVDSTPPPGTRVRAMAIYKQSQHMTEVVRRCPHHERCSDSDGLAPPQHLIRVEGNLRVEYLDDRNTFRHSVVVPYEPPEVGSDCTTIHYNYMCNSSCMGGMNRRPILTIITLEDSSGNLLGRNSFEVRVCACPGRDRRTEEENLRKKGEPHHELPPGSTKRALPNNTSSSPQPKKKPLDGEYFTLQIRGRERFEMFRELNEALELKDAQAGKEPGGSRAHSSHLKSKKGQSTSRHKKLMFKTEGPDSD

Consider `CCCC(=NOCC)C1=C(O)CC(CC(C)SCC)CC1=O` (stereo unspecified), for which the compound was classed as inactive in [1], in assay [2], in [3], in assay [4], in assay [5] and in [6]. Besides, the call in assay [7], in [8], in assay [9], in assay [10], in assay [11] and in [12] was inactive. Further, the outcome in assay [13] and in assay [14] was inactive.
For `CCC(C)n1c(=O)[nH]c(C)c(Br)c1=O` (stereo unspecified), the AC50 in assay [1] was 30.5 µM (active). Also, the outcome in [2], in assay [15], in [3], in [6], in assay [7] and in [9] was inactive. Moreover, the compound was called inactive in assay [10], in assay [12], in assay [13] and in assay [14].
Regarding `CCOc1nc(F)cc2nc(S(=O)(=O)Nc3c(Cl)cccc3Cl)nn12`, the compound was called inactive in assay [1], in [4], in assay [5], in assay [16], in [17] and in assay [6]. Also, the call in assay [8], in [10], in assay [11], in assay [12], in [13] and in [14] was inactive.
For `CCSC(=O)N1CCCCCC1`, the outcome in assay [1], in assay [2], in [15], in assay [18], in [4] and in assay [16] was inactive. Moreover, the call in assay [6], in [7], in assay [8], in [9], in assay [10] and in [11] was inactive. Besides, the result in assay [12] and in assay [14] was inactive.
Take `CNC(=O)Oc1cccc2ccccc12`: the result in assay [1], in [2], in [3], in assay [18], in assay [4] and in [5] was inactive. Further, the outcome in assay [16], in [17], in assay [6], in assay [7], in [8] and in [9] was inactive. Moreover, the result in assay [10], in [11], in [12], in [13] and in assay [14] was inactive.
In the case of `COc1cc(OC)nc(NC(=O)NS(=O)(=O)c2ncccc2OCC(F)(F)F)n1`, the outcome in [1], in assay [2], in [15], in assay [18], in [4] and in assay [5] was inactive. For the same compound, the result in assay [16], in assay [17], in [6], in assay [7], in assay [8] and in assay [9] was inactive. For the same compound, the compound was classed as inactive in assay [10], in [11], in [12], in assay [13] and in assay [14].
With `N#Cc1c(Cl)cccc1Cl`, the outcome in assay [1], in assay [2], in [4], in [16], in assay [17] and in [6] was inactive. Also, the result in [7], in assay [8], in [9], in assay [10], in assay [11] and in assay [12] was inactive. Moreover, the compound was called inactive in assay [13] and in [14].
Turning to `CC(C)C1(C)N=C(c2ncccc2C(=O)O)NC1=O` (stereo unspecified), the compound was called inactive in [1], in [2], in assay [3], in [4], in assay [5] and in assay [16]. The compound was classed as inactive in [19], in assay [17], in assay [6], in assay [7], in assay [8] and in [9]. Also, the compound was classed as inactive in assay [10], in assay [11], in [12], in assay [13] and in [14].
Turning to `CCOc1nc(C(Cl)(Cl)Cl)ns1`, in assay [1], the AC50 was 0.83 µM (active). Moreover, the result in assay [2], in assay [3], in assay [18], in [5], in assay [16] and in assay [17] was inactive. The compound was called inactive in [6], in assay [7], in [8], in [9], in [10] and in [11]. Further, the call in [13] and in assay [14] was inactive.
